Assay results taken from PubChem BioAssay AID651703 (Broad Institute, 2012).
The campaign covered roughly 1,200 compounds. About 970 (81%) were called active. How the calls were made is not given here. So high a share suggests a set chosen from earlier hits. Only a sample is shown. Results with a measured potency or affinity are listed apart.

What follows are compounds tested against Transforming acidic coiled-coil-containing protein 3 (Homo sapiens) (UniProt Q9Y6A5) (assay: inhibition of ARNT PAS-B/TACC3 complex formation – biochemical, AlphaScreen, cherry-picked samples, confirmation (AID 651703;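 further: TACC3 partner is the GST-tagged E629A mutant dimer; hits lower the signal meaning they disrupt ARNT binding to TACC3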)). Settings: AlphaScreen His-ARNT PAS-B / GST-TACC3 binding, luminescence; series mostly up to 68 µM.

outcome, inactive:
COc1ccc(-c2nc(CN3CCC(C(=O)NC4CCCc5ccccc54)CC3)c(C)o2)cc1OC (configuration not stated)
O=C(C[C@@H]1CC[C@H](NC(=O)CN2CCOCC2)[C@H](CO)O1)NCCc1ccncc1
CN(C)S(=O)(=O)N1CCN(S(=O)(=O)c2ccc(F)cc2)CC1
Cc1nnc(NC(=O)CSc2nnc(CNC(=O)c3ccc(F)cc3)o2)s1
COc1ccc2cc1Oc1ccc(cc1)C[C@H]1c3cc(c(OC)cc3CCN1C)Oc1c(OC)c(OC)cc3c1[C@@H](C2)N(C)CC3
CCC(C(=O)Nc1ncn[nH]1)(C(F)(F)F)C(F)(F)F
CC(=O)c1cccc(NC(=O)N2CCCC2C(=O)NCc2ccccc2)c1 (configuration not stated)
COc1ccc(/C(C)=N\NC(=O)CSc2nnc(C)s2)cc1
O=C(NCC1CC1)c1cc(-c2ccccc2)on1
NS(=O)(=O)c1ccc(CCNC(=O)c2ccc3c(c2)OCO3)cc1
O=C(NCCCO)c1cc(-c2ccccc2)on1
Oc1c(Br)cccc1/C=N/c1ncn[nH]1
Cn1c(=NC(=O)c2cnccn2)sc2ccccc21
O=C1NC[C@H](c2ccccc2)OC(=O)[C@H](Cc2ccc(F)cc2)CC/C=C/C[C@@H]1CC(=O)N(CCO)Cc1ccccc1
COc1ccc(Nc2nc(N)nc(CN3CCOCC3)n2)cc1
Fc1ccc(/C=N/Nc2ncnc3nc[nH]c23)cc1F
CCn1c(Cc2ccccc2)nnc1SCC(=O)Nc1ccc(N)cc1
COCCNC(=O)Cn1cc(C(=O)c2cccs2)c2ccccc21
C[C@H]1CCCCO[C@H](CN(C)C(=O)Nc2ccc(F)cc2)[C@@H](C)CN([C@@H](C)CO)C(=O)c2cc(NS(=O)(=O)c3ccc(Cl)cc3)ccc2O1
CC(OC(=O)Cc1c(F)cccc1Cl)C(=O)NC1(C#N)CCCCC1 (configuration not stated)
Nc1ccc(C(=O)Nc2ccc3c(O)cc(S(=O)(=O)O)cc3c2)cc1
Cc1cc2c(NC(=O)CC(C)(C)CC(=O)O)cccc2nn1
CCN1CCN(c2ccc(NC(=O)c3cccc(S(=O)(=O)N4CCCC4)c3)cc2)CC1
O=C(O)c1ccc(Br)c(S(=O)(=O)N2CCCC2)c1
COc1cc(/C=N/NC(=O)CCN2CCN(c3ccccc3)CC2)cc(OC)c1OC
O=C(Nc1cn2ccccc2n1)c1cc(-c2ccccc2)on1
COC(=O)c1[nH]c2ccc(C)cc2c1NC(=O)c1ccccc1[N+](=O)[O-]
CC(NC(=O)COC(=O)c1ccc([N+](=O)[O-])o1)c1ccccc1 (configuration not stated)
O=C(NC1CCc2ccccc2C1)c1cc(-c2ccccc2)on1 (configuration not stated)
Cc1ccccc1Oc1nc(-c2ccccn2)nc2ccccc12
CCOC(=O)CC(NC(=O)Cc1ccc(F)cc1)c1ccccc1Cl (configuration not stated)
COc1cc(C2Nc3ccccc3C(=O)N2NS(C)(=O)=O)c([N+](=O)[O-])cc1OC (configuration not stated)
NC1=NN=C(N2N=C(c3ccccc3)CC2(O)C(F)(F)F)n2ncnc2C1 (configuration not stated)
O=C1C=C(O)c2cccc(O)c2C1=O
CCc1c(C)sc(NC(=O)C2CC(c3c(F)cccc3Cl)=NO2)c1C#N (configuration not stated)
CC[C@]1(O)CC2CN(CCc3c([nH]c4ccccc34)[C@@](C(=O)OC)(c3cc4c(cc3OC)N(C=O)[C@H]3[C@@](O)(C(=O)OC)[C@H](OC(C)=O)[C@]5(CC)C=CCN6CC[C@]43[C@@H]65)C2)C1 (some centres not stated)
COc1ccccc1C(=O)Nc1ccccc1N1CCCCC1
O=C(C[C@H]1C=C[C@@H](NC(=O)Nc2ccccc2)[C@@H](CO)O1)NCc1ccccn1
Cc1ccc(N(C)S(=O)(=O)c2cccc(C(=O)Oc3ccc4c(C)cc(=O)oc4c3)c2)cc1
Cc1ccc(S(=O)(=O)Cn2nnnc2C(c2ccccc2)N2CCN(c3ccccc3)CC2)cc1 (configuration not stated)
O=C(NC1Cc2ccccc2C1)[C@H]1N[C@H]2c3cccc(=O)n3C[C@H]2[C@@H]1CO
Cc1[nH]n(-c2ccccc2)c(=O)c1C(c1ccc(O)c([N+](=O)[O-])c1)c1c(C)[nH]n(-c2ccccc2)c1=O
Cc1[nH]n(-c2ccccc2)c(=O)c1C(c1ccc(C(=O)O)cc1)c1c(C)[nH]n(-c2ccccc2)c1=O
COc1ccc(CCNC(=O)C23CCC(C)(C(=O)C2Br)C3(C)C)cc1OC (configuration not stated)
Cn1c(CCNC(=O)c2ccc(Cl)c(Cl)c2)nnc1SCc1ccc(Cl)c(Cl)c1
O=C(c1cc(-c2ccccc2)on1)N1CCN(c2ccncc2)CC1
O=C(C1=C(O)C(=O)N(Cc2ccccc2)C1c1ccncc1)c1ccco1 (configuration not stated)
COc1cc(Cc2nccc3cc(OC)c(OC)cc23)c(S(=O)(=O)O)cc1OC
CC=Cc1ccc2n(c1=O)C[C@H]1[C@H](CO)[C@@H](C(=O)NC3CCC3)[C@@H]2N1S(=O)(=O)c1cn(C)cn1 (mixture of isomers)
COc1ccc(Nc2nnc(-c3ccc(C(N)=O)cc3)c3ccccc23)cc1
Cc1cc(C)c(C(N)=O)c(Nc2cccc3ccccc23)n1
C[C@@H]1CN([C@@H](C)CO)C(=O)c2cc(NS(=O)(=O)c3cccs3)ccc2O[C@H]1CN(C)CC1CCCCC1
COc1ccc(-c2cnc3c(c2)C(=O)N([C@@H](C)CO)C[C@@H](C)[C@@H](CN(C)Cc2cccnc2)O3)cc1
C/C(=C\C(=O)c1ccccc1)Nc1ccc(N2CCOCC2)cc1
Cc1ccc(S(=O)(=O)n2nc(C)c(C#N)c2N)cc1
CCCc1nnc(NS(=O)(=O)c2ccc(C)cc2)o1
COC(=O)c1c(N)n(-c2ccc(NC(C)=O)cc2)c2nc3ccccc3nc12
CC(C)C#Cc1ccc2c(c1)O[C@@H](CN(C)C(=O)CN(C)C)[C@@H](C)CN([C@@H](C)CO)S2(=O)=O
C[C@@H]1CCCCO[C@H](CN(C)Cc2ccncc2)[C@H](C)CN([C@H](C)CO)C(=O)c2cc(NC(=O)C3CCCCC3)ccc2O1
COc1ccc(NC(=O)Nc2ccc3c(c2)C(=O)N([C@H](C)CO)C[C@@H](C)[C@@H](CN(C)C(=O)CCC(F)(F)F)OCCCC[C@H](C)O3)cc1
CC(C)NC(=O)N(C)C[C@H]1OCCCC[C@H](C)Oc2ccc(NC(=O)Nc3ccccc3)cc2C(=O)N([C@H](C)CO)C[C@@H]1C
CC(C)NC(=O)Nc1ccc2c(c1)C(=O)N([C@H](C)CO)C[C@H](C)[C@@H](CN(C)C(=O)Cc1ccccc1)OCCCC[C@H](C)O2
